# Experimental data from ChEMBL document CHEMBL1157539, “Thousands of chemical starting points for antimalarial lead identification” (Nature, 2010).
# Several values for one entry are separate records, joined by “and”; a condition that tells them apart may be missing. Equal entries are not always repeated.
# Columns and labels:
# Type in all cases: functional
# Plasmodium falciparum [1] = assay: GSK_TCMDC: Inhibition of Plasmodium falciparum 3D7 in whole red blood cells, using parasite LDH activity as an index of growth. Test compounds present at 2uM
# Plasmodium falciparum [2] = assay: GSK_TCMDC: Inhibition of Plasmodium falciparum Dd2 in whole red blood cells, using parasite LDH activity as an index of growth. Test compounds present at 2uM
# HepG2 = assay: GSK_TCMDC: Percent inhibition of human HepG2 cell line. Test compounds present at 10uM.
smiles,measurement,setting,value
O=C(/C=C/c1ccc(Cl)c(Cl)c1)NCCCCCCN1CCCN(C(=O)Nc2ccc(Cl)c(C(F)(F)F)c2)CC1,Inhibition,Plasmodium falciparum [1],100%
same,Inhibition,Plasmodium falciparum [2],24%
same,Inhibition,HepG2,25%
CCCOc1cc(NC(=O)Nc2ccnc3ccccc23)cc(OCCC)c1.Cl,Inhibition,Plasmodium falciparum [1],100%
same,Inhibition,Plasmodium falciparum [2],98%
same,Inhibition,HepG2,6%
CCCN(CCCCNC(=O)c1ccc(-c2cccnc2)cc1)C1CCc2c(O)cccc2C1.Cl (centres undefined),Inhibition,Plasmodium falciparum [1],87%
same,Inhibition,Plasmodium falciparum [2],16%
same,Inhibition,HepG2,0%
O=C(NCCCN1CCCC1=O)NCc1ccccc1,Inhibition,Plasmodium falciparum [1],99%
same,Inhibition,Plasmodium falciparum [2],4%
same,Inhibition,HepG2,8%
CC1CN(c2cnn(Cc3cccc(NC(=O)Nc4cccc(C(F)(F)F)c4)c3)c(=O)c2Cl)CC(C)N1.O=C(O)C(F)(F)F (centres undefined),Inhibition,Plasmodium falciparum [1],96%
same,Inhibition,Plasmodium falciparum [2],74%
same,Inhibition,HepG2,19%
COCCOC(=O)C(=O)c1c(-c2ccccc2)c(-c2ccc(OC)c(OC)c2)c2c3cc(OC)c(OC)cc3ccn12,Inhibition,Plasmodium falciparum [1],100%
same,Inhibition,Plasmodium falciparum [2],100%
same,Inhibition,HepG2,4%
CN1CC[C@@H](Oc2cc(C(=O)NCc3ccc(Cl)c(Cl)c3)ccc2C(F)(F)F)C1.Cl,Inhibition,Plasmodium falciparum [1],88%
same,Inhibition,Plasmodium falciparum [2],4%
same,Inhibition,HepG2,8%
FC(F)(F)c1ccc2[nH]c(-c3cccc(-c4cccc(CNCC5CCCO5)c4)c3)nc2c1.O=C(O)C(F)(F)F (centres undefined),Inhibition,Plasmodium falciparum [1],100%
same,Inhibition,Plasmodium falciparum [2],96%
same,Inhibition,HepG2,23%
Cc1nnsc1C(=O)Nc1cccc(-c2cccc(-c3nc4cccc(C)c4[nH]3)c2)c1,Inhibition,Plasmodium falciparum [1],99%
same,Inhibition,Plasmodium falciparum [2],80%
same,Inhibition,HepG2,22%
Cc1ccc(-c2ccc(NC(=O)N3CCc4cc(Br)c(N5CCN(C)CC5)cc43)cc2)cn1,Inhibition,Plasmodium falciparum [1],80%
same,Inhibition,Plasmodium falciparum [2],16%
same,Inhibition,HepG2,86%
COc1ccc2nccc([C@@H](O)CN3CCC(NC(=O)/C=C/c4cccc(-c5ccccc5)c4)CC3)c2c1,Inhibition,Plasmodium falciparum [1],98%
same,Inhibition,Plasmodium falciparum [2],83%
same,Inhibition,HepG2,12%
COc1ccc(Nc2nc(=Nc3ccccc3)nc(NN=Cc3cc(Cl)ccc3O)[nH]2)cc1,Inhibition,Plasmodium falciparum [1],100%
same,Inhibition,Plasmodium falciparum [2],10%
same,Inhibition,HepG2,55%
CCN(CC(C)O)C(=O)c1ccc(-c2ccc(-c3nc4cccc(C)c4[nH]3)cc2)cc1 (centres undefined),Inhibition,Plasmodium falciparum [1],94%
same,Inhibition,Plasmodium falciparum [2],13%
same,Inhibition,HepG2,18%
Nc1ncc(-c2cccc(CCN3CCOCC3)c2)cc1-c1nc2cc(Br)ccc2[nH]1.O=C(O)C(F)(F)F,Inhibition,Plasmodium falciparum [1],100%
same,Inhibition,Plasmodium falciparum [2],98%
same,Inhibition,HepG2,60%
C=CCOC(=O)N1CCC(CNCc2cccc(-c3ccc(-c4nc5cc(C(F)(F)F)ccc5[nH]4)cc3)c2)C1.O=C(O)C(F)(F)F (centres undefined),Inhibition,Plasmodium falciparum [1],100%
same,Inhibition,Plasmodium falciparum [2],96%
same,Inhibition,HepG2,28%
OCc1ccc2nc3c(cc2c1)-c1cccc2cccc-3c12,Inhibition,Plasmodium falciparum [1],96%
same,Inhibition,Plasmodium falciparum [2],0%
same,Inhibition,HepG2,16%
CNc1ccc(CNCc2cccc(-c3ccc(-c4nc5ccccc5[nH]4)cc3)c2)cc1.O=C(O)C(F)(F)F,Inhibition,Plasmodium falciparum [1],100%
same,Inhibition,Plasmodium falciparum [2],80%
same,Inhibition,HepG2,18%
Cn1nccc1C(=O)NCCNCc1cccc(-c2ccc(-c3nc4ccccc4[nH]3)s2)c1.O=C(O)C(F)(F)F,Inhibition,Plasmodium falciparum [1],100%
same,Inhibition,Plasmodium falciparum [2],94%
same,Inhibition,HepG2,22%
COc1ccc2nc3cc(Cl)ccc3c(Nc3ccc(O)c(CNC(C)C)c3)c2c1,Inhibition,Plasmodium falciparum [1],100%
same,Inhibition,Plasmodium falciparum [2],100%
same,Inhibition,HepG2,5%
O=C(Nc1cccc(-c2nn3ncccc3c2-c2ccnc(Nc3ccc(N4CCOCC4)cc3)n2)c1)c1c(F)cccc1F,Inhibition,Plasmodium falciparum [1],100%
same,Inhibition,Plasmodium falciparum [2],75%
same,Inhibition,HepG2,75%
CN(C)C(CNC(=O)c1cc(-c2ccncc2)c(-c2ccc(NC(=O)Nc3cccc(F)c3)cc2)o1)c1ccccc1.O=C(O)C(F)(F)F (centres undefined),Inhibition,Plasmodium falciparum [1],100%
same,Inhibition,Plasmodium falciparum [2],99%
same,Inhibition,HepG2,11%
c1cncc(-c2cc(N3CCc4ccccc4C3)nc(-c3ccncc3)n2)c1,Inhibition,Plasmodium falciparum [1],100%
same,Inhibition,Plasmodium falciparum [2],100%
same,Inhibition,HepG2,56%
COc1cc2c(cc1S(=O)(=O)c1ccc(OCc3ccc(Cl)cc3)cc1)CCN(Cc1ccc(NC(C)=O)s1)CC2,Inhibition,Plasmodium falciparum [1],89%
same,Inhibition,Plasmodium falciparum [2],0%
same,Inhibition,HepG2,3%
CN(C)CCOc1ccc(-c2cc(-c3ccc(Cl)c(O)c3)c(-c3ccncc3)[nH]2)cc1.Cl,Inhibition,Plasmodium falciparum [1],98%
same,Inhibition,Plasmodium falciparum [2],92%
same,Inhibition,HepG2,54%
O=C(O)C(F)(F)F.Oc1ccc(CCNc2nc(NCCCOc3ccccc3-c3ccc(F)cc3)nc(N3CCNCC3)n2)cc1,Inhibition,Plasmodium falciparum [1],85%
same,Inhibition,Plasmodium falciparum [2],8%
same,Inhibition,HepG2,30%
CCOC(=O)[C@H](Cc1cc([N+](=O)[O-])c(Oc2ccc(OC)c(Cc3ccc(OC)c(C(C)C)c3)c2)c([N+](=O)[O-])c1)NC(=O)C(F)(F)F,Inhibition,Plasmodium falciparum [1],94%
same,Inhibition,Plasmodium falciparum [2],0%
same,Inhibition,HepG2,5%
O=C(Cc1cccs1)NCC(c1ccccc1Cl)c1c[nH]c2ccccc12 (centres undefined),Inhibition,Plasmodium falciparum [1],91%
same,Inhibition,Plasmodium falciparum [2],56%
same,Inhibition,HepG2,12%
COc1ccc(C2C(C(=O)OC3CCCC3)=C(C)NC3=C2C(=O)CCC3)cc1Br (centres undefined),Inhibition,Plasmodium falciparum [1],94%
same,Inhibition,Plasmodium falciparum [2],77%
same,Inhibition,HepG2,0%
O=C(/C=C/c1ccc(Cl)c(Cl)c1)NCCCCCN1CCCC(C(=O)Nc2ccc(Cl)cc2)C1 (centres undefined),Inhibition,Plasmodium falciparum [1],98%
same,Inhibition,Plasmodium falciparum [2],0%
same,Inhibition,HepG2,35%
COc1cc(-c2ccccc2)ccc1C(=O)Nc1ccc2c(c1)N(C)CCC2,Inhibition,Plasmodium falciparum [1],85%
same,Inhibition,Plasmodium falciparum [2],75%
same,Inhibition,HepG2,15%
Cc1cccn2c(=O)c3cc(C(=O)NC4CCCCC4)c(=N)n(CCCn4ccnc4)c3nc12,Inhibition,Plasmodium falciparum [1],100%
same,Inhibition,Plasmodium falciparum [2],8%
same,Inhibition,HepG2,1%
COCCNCc1ccc(-c2ccccc2CNC2CCN(Cc3ccccc3)CC2)cc1.O=C(O)C(F)(F)F,Inhibition,Plasmodium falciparum [1],97%
same,Inhibition,Plasmodium falciparum [2],28%
same,Inhibition,HepG2,17%
COc1ccc2nccc([C@@H](O)CN3CCC(NCc4ccc5c(n4)NCCC5)CC3)c2c1,Inhibition,Plasmodium falciparum [1],100%
same,Inhibition,Plasmodium falciparum [2],39%
same,Inhibition,HepG2,21%
Cc1noc(C)c1-c1ccc2c(Nc3ccc(C(F)(F)F)cc3)c(C(N)=O)cnc2c1.Cl,Inhibition,Plasmodium falciparum [1],100%
same,Inhibition,Plasmodium falciparum [2],95%
same,Inhibition,HepG2,1%
CN(C)c1ccc(CN2CCC(NC(=O)c3ccc(-c4ccccc4F)s3)CC2)cc1.O=C(O)C(F)(F)F,Inhibition,Plasmodium falciparum [1],86%
same,Inhibition,Plasmodium falciparum [2],27%
same,Inhibition,HepG2,41%
CCOC(=O)NC1=NC(=N)N(OCc2ccc(Cl)c(Cl)c2)C(C)(C)N1,Inhibition,Plasmodium falciparum [1],96%
same,Inhibition,Plasmodium falciparum [2],90%
same,Inhibition,HepG2,66%
COc1ccc(CNCc2ccc(-c3ccc(-c4nc5cc(C(F)(F)F)ccc5[nH]4)s3)cc2)cc1.O=C(O)C(F)(F)F,Inhibition,Plasmodium falciparum [1],100%
same,Inhibition,Plasmodium falciparum [2],98%
same,Inhibition,HepG2,38%
CN(Cc1ccc(NC(=O)CCC2CCN(C(=O)/C=C/c3ccc(Cl)c(Cl)c3)CC2)cc1)C1CCOCC1,Inhibition,Plasmodium falciparum [1],94%
same,Inhibition,Plasmodium falciparum [2],2%
same,Inhibition,HepG2,10%
Cc1cccc(C)c1/N=C1\NC(=S)N(c2cccc(Cl)c2)C12CCC(C(C)(C)C)CC2 (centres undefined),Inhibition,Plasmodium falciparum [1],87%
same,Inhibition,Plasmodium falciparum [2],53%
same,Inhibition,HepG2,4%
COc1cc(F)c2ncc(Cl)c(CCN3CCC(NCc4cc5c(cn4)OCCO5)CC3)c2c1.Cl,Inhibition,Plasmodium falciparum [1],89%
same,Inhibition,Plasmodium falciparum [2],57%
same,Inhibition,HepG2,2%
Cc1cc(C(=O)Nc2nc(-c3ccccn3)nc3ccsc23)no1,Inhibition,Plasmodium falciparum [1],98%
same,Inhibition,Plasmodium falciparum [2],90%
same,Inhibition,HepG2,44%
O=C(NCCc1ccccc1F)c1ccc(N2CCN(c3ccncc3)CC2)cn1.O=C(O)C(F)(F)F,Inhibition,Plasmodium falciparum [1],93%
same,Inhibition,Plasmodium falciparum [2],18%
same,Inhibition,HepG2,8%
CO/C(=C\C=C\c1cc2cc(Cl)c(Cl)cc2[nH]1)C(=O)NCCCN1CCN(c2cccc(OCC(=O)Nc3cccc(C(=O)c4ccccc4)c3)c2)CC1,Inhibition,Plasmodium falciparum [1],94%
same,Inhibition,Plasmodium falciparum [2],88%
same,Inhibition,HepG2,48%
N#CCCN1CCN(Cc2cccc(-c3ccc(-c4nc5ccccc5[nH]4)cc3)c2)CC1.O=C(O)C(F)(F)F,Inhibition,Plasmodium falciparum [1],93%
same,Inhibition,Plasmodium falciparum [2],20%
same,Inhibition,HepG2,18%
CCN(CC)CCN(Cc1ccc(-c2ccc(C(F)(F)F)cc2)cc1)C(=O)Cn1c(CCC2CCCCC2)nc(=O)c2ccccc21.O=C(O)C(O)C(O)C(=O)O,Inhibition,Plasmodium falciparum [1],87%
same,Inhibition,Plasmodium falciparum [2],25%
same,Inhibition,HepG2,32%
O=C(/C=C/c1ccc(Cl)c(Cl)c1)NCCCCCCN1CCN(C(=O)Nc2ccc(C(F)(F)F)cc2)CC1,Inhibition,Plasmodium falciparum [1],100%
same,Inhibition,Plasmodium falciparum [2],44%
same,Inhibition,HepG2,42%
Cl.N#Cc1cccc(-c2cccc(C(=O)NC3CCC(CCN4CCc5ccc(C#N)cc5CC4)CC3)c2)c1 (centres undefined),Inhibition,Plasmodium falciparum [1],99%
same,Inhibition,Plasmodium falciparum [2],57%
same,Inhibition,HepG2,31%
O=C(N1CCN(c2cccc(C(F)(F)F)c2)CC1)C(Cl)(Cl)Cl,Inhibition,Plasmodium falciparum [1],89%
same,Inhibition,Plasmodium falciparum [2],35%
same,Inhibition,HepG2,0%
COc1cc(NC(=O)c2c(-c3c(Cl)cccc3Cl)noc2C)c(OC)cc1Cl,Inhibition,Plasmodium falciparum [1],85%
same,Inhibition,Plasmodium falciparum [2],67%
same,Inhibition,HepG2,4%
CCOC(=O)c1cn(CC)c2cc(OCc3ccccc3)ccc2c1=O,Inhibition,Plasmodium falciparum [1],97%
same,Inhibition,Plasmodium falciparum [2],96%
same,Inhibition,HepG2,2%
CCC(CC(NCCCCNC(=O)c1ccc(NC(=O)c2ccc(Cl)cc2)cc1)c1ccccc1)c1ccccc1OC (centres undefined),Inhibition,Plasmodium falciparum [1],100% and 89%
same,Inhibition,Plasmodium falciparum [2],56% and 76%
same,Inhibition,HepG2,23% and 10%
COc1cc(F)c2ncc(F)c(CCN3C[C@H](CNCc4ccc5c(n4)NC(=O)CS5)[C@H](O)C3)c2c1.Cl,Inhibition,Plasmodium falciparum [1],91%
same,Inhibition,Plasmodium falciparum [2],47%
same,Inhibition,HepG2,10%
CCC(=O)N(c1ccccc1)C1CCN(CCCC(NC(=O)c2cc(C(F)(F)F)cc(C(F)(F)F)c2)c2ccc(Cl)c(Cl)c2)CC1 (centres undefined),Inhibition,Plasmodium falciparum [1],96%
same,Inhibition,Plasmodium falciparum [2],57%
same,Inhibition,HepG2,24%
COc1ccc2nccc(NC(=O)C3(O)CCC(NCc4ccc5c(c4)NCCS5)CC3)c2n1.Cl (centres undefined),Inhibition,Plasmodium falciparum [1],93%
same,Inhibition,Plasmodium falciparum [2],64%
same,Inhibition,HepG2,1%
Cl.N=c1n(CCN2CCCCC2)c2ccccc2n1CC(O)c1ccc(Cl)c(Cl)c1 (centres undefined),Inhibition,Plasmodium falciparum [1],97%
same,Inhibition,Plasmodium falciparum [2],97%
same,Inhibition,HepG2,50%
Cc1c(Cc2ccc(F)cc2)c(Cl)nc2nc(N)nc(N)c12,Inhibition,Plasmodium falciparum [1],92%
same,Inhibition,Plasmodium falciparum [2],1%
same,Inhibition,HepG2,66%
CCc1ccc(S(=O)(=O)Nc2ccc(CCN(C)C3CCN(C)CC3)cc2)cc1,Inhibition,Plasmodium falciparum [1],86%
same,Inhibition,Plasmodium falciparum [2],9%
same,Inhibition,HepG2,25%
Clc1ccc(Nc2nc(NCc3ccccc3)nc(N/N=C/c3ccccn3)n2)cc1,Inhibition,Plasmodium falciparum [1],99%
same,Inhibition,Plasmodium falciparum [2],91%
same,Inhibition,HepG2,41%
